# Assay results reported in the supplement of paper PMC6555819.
# What was measured:
# Test in all cases: PBM binding z-score (relative to random genomic background probes); higher = stronger binding; sequences stand for … in GC…GCGATTGACAGCGTAGAATGAAGG
# [1] = test system: PPARg:RXRa DBDmut IVT, anti-RXR (DBD mutation: RXRa K156A/R161A, NR concentration 270 nM, RXRa partner concentration 90 nM)
# In short: (§1)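 Scanned fluorescence from custom Agilent 4×180K protein-binding microarrays was regression-normalized. Binding z-scores use random background probes as reference. Ligand-free nuclear receptor dimers were incubated on the arrays for 1 h and detected with antibodies against each partner (one per run).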
# [2] = test system: PPARg:RXRa IVT, anti-PPARg (NR concentration 270 nM, RXRa partner concentration 90 nM)
# In short: as §1
# [3] = test system: PPARg DBDmut:RXRa IVT, anti-PPARg (DBD mutation: PPARg1 K132A/R137A, NR concentration 270 nM, RXRa partner concentration 90 nM)
# In short: as §1
# [4] = test system: PPARg DBDmut IVT, anti-PPARg (DBD mutation: PPARg1 K132A/R137A, NR concentration 270 nM)
# In short: as §1
# [5] = test system: PPARg homodimer (NR concentration 180 nM)
# In short: as §1
# [6] = test system: PXR:RXRa (NR concentration 270 nM, RXRa partner concentration 90 nM)
# In short: as §1
# [7] = test system: PXR homodimer (NR concentration 270 nM)
# In short: as §1
# [8] = test system: RARa:RXR (NR concentration 270 nM, RXRa partner concentration 90 nM)
# In short: as §1
# [9] = test system: RARa homodimer (NR concentration 270 nM)
# In short: as §1
# [10] = test system: RARb:RXRa (NR concentration 270 nM, RXRa partner concentration 90 nM)
# In short: as §1
# [11] = test system: RARb homodimer (NR concentration 270 nM)
# In short: as §1
# [12] = test system: RARg:RXRa (NR concentration 270 nM, RXRa partner concentration 90 nM)
# In short: as §1
# [13] = test system: RARg homodimer (NR concentration 270 nM)
# In short: as §1
# [14] = test system: RXRa DBDmut IVT, anti-RXR (DBD mutation: RXRa K156A/R161A, NR concentration 90 nM)
# In short: as §1
# [15] = test system: RXRa homodimer (NR concentration 180 nM)
# In short: as §1
# [16] = test system: THRa:RXRa (NR concentration 90 nM, RXRa partner concentration 90 nM)
# In short: as §1
# [17] = test system: THRa homodimer (NR concentration 90 nM)
# In short: as §1
# [18] = test system: VDR homodimer (NR concentration 270 nM)
# In short: as §1
Sequence,PBM binding z-score [1],PBM binding z-score [2],PBM binding z-score [3],PBM binding z-score [4],PBM binding z-score [5],PBM binding z-score [6],PBM binding z-score [7],PBM binding z-score [8],PBM binding z-score [9],PBM binding z-score [10],PBM binding z-score [11],PBM binding z-score [12],PBM binding z-score [13],PBM binding z-score [14],PBM binding z-score [15],PBM binding z-score [16],PBM binding z-score [17],PBM binding z-score [18]
CGAACTAGGTCGTTGACAGGACAGTGAATAGTAA,5.75,5.01,0.86,0.354,0.203,0.234,-0.188,0.276,-0.436,1.18,0.711,1.6,1.2,1.18,0.488,1.33,0.0428,0.716
CCGACTGGGGCAAAGGTTACCAAACTCAGTACGA,4.42,6.14,-0.923,-0.533,1.38,2.51,-0.494,4.11,0.0196,2.52,2.24,3.53,1.67,-0.134,3.74,1.98,-0.144,0.318
CAAACTAGGTCATGAAAGGTCAAAGTCGAATGAC,8.27,8.84,5.43,7.62,9.18,7.23,2.71,7.33,4.32,5.36,5.55,7.46,7.78,2.45,7.87,5.19,2.21,4.05
TCTTGTAGATCACTAGAGGTTAAGAAAGTGCGCT,1.81,1.16,1.46,0.897,0.0426,3.04,0.56,1.74,0.205,1.03,1.33,0.919,0.66,0.477,1.6,2.43,-0.317,0.162
GCTATTAGTTGAGAGGGCAACCGAATGATTCTCG,0.549,0.28,0.117,-0.0279,0.87,0.651,-0.0553,0.826,0.278,1.4,1.14,0.913,1.01,0.884,0.882,0.555,-0.117,0.435
CGAACTAGGTCATTGTCAGGACAGTGAATAGTAA,8.22,8.47,5.17,6.24,3.98,1.84,0.47,2.49,0.423,3.48,2.62,4.33,4.35,2.31,2.37,4.27,2.09,1.82
CCGACTGGGGCAGAAAGGTTACCATGCCATCCGG,1.38,2.43,-1.53,-1.09,0.386,0.882,-0.381,1.61,-0.141,2,2.33,1.54,1.08,-1.07,1.72,1.05,-0.541,-0.201
TCTATTAGTTGATTAAGGCAACCGAAACAGCGGA,2.31,0.341,1.4,0.689,0.977,0.454,0.378,0.873,1.34,0.0773,-0.49,0.163,0.201,1.35,0.349,0.746,0.601,0.261
CGAACTAGGTCATTTACAGGACAGTGAATAGTAA,8.11,8.23,5.73,3.57,2.35,1.74,0.63,2.39,0.283,3.39,2.66,4.82,4.09,2.58,2.38,2.89,0.896,1.75
CCTATCAGGCCAGGGTCACTCAAGCATTTCGCTT,0.0359,1.06,-1.33,-0.669,1.28,2.59,-0.206,3.5,0.157,2.74,2.88,3.19,2.62,0.325,3.65,3.19,1.36,1.33
GGAACGAGGGCAAAGTTGATAGGATCTGTCGACG,3.81,4.2,0.474,-0.389,0.743,1.31,0.619,1.58,0.0143,2.41,1.32,2.19,1.89,2.92,2.12,1.36,-0.0299,1.34
TCAGACAGGTGCAGGTAACTCAGGTACGCAGTCG,1.83,-0.017,-0.24,-0.576,-0.207,0.426,-0.203,0.659,-0.372,0.311,-0.182,-0.0126,-0.0497,0.956,0.745,0.824,0.0725,0.478
TCTTGTTGGTCACGGAGGTCACACACGACGGGTA,2.92,4.57,2.15,2.59,4.65,5,2.43,5.34,3.1,4.17,4.67,5.21,5.01,1.25,5.34,3.66,3.03,3.59
TAGCCTAGGTCATTCTGGGGCCAGTATAGAAAGC,1.71,2.77,0.208,0.242,0.886,2.29,-0.248,2.76,-0.372,3.67,2.94,4.85,3.81,1.87,2.52,3.62,0.956,1.11
CGAACTAGCTCAGAACAGGACAGTGAAGGATGAT,-0.0249,-0.714,-0.195,0.0741,-0.71,-0.669,0.0442,-0.393,0.354,-0.236,-0.0575,-0.313,0.137,0.021,-0.191,-0.173,-0.29,-0.0975
TGCATGAGGTTATAAGATCAGGGAACGTTGCAAA,-0.354,0.643,0.656,0.178,0.466,0.667,-0.0693,1.48,0.252,1.4,0.168,1.64,1.08,1.32,1.84,1.93,0.273,0.679
TCTGGTAGATCAAGCAGGTTAAGAAAGCCTGAGT,1.17,-0.178,-0.408,-0.683,-0.462,0.159,0.156,0.213,-0.519,-0.0969,-0.182,-0.3,-0.211,0.0546,0.202,-0.00478,-0.796,0.261
CGAACTAGGTCAAGGACAGAGAATCTCCGCACGC,8.21,8.28,3.36,1.6,1.59,0.886,-0.0315,1.87,0.29,3.87,2.93,3.95,4.67,1.52,2.61,2.74,1.79,0.0808
GCATAGAGGTAATACAAGGTGAAAGTCCGATTGT,1.06,1.35,0.658,0.616,0.00249,1.03,-0.217,1.18,0.413,0.751,1.08,0.816,0.537,0.392,0.977,4.44,0.985,0.216
ATCTCTAGGTAAAGATAGTTCGGTGAATGCAAAT,2.2,1.58,0.574,0.789,0.784,0.102,0.511,0.121,0.697,0.0855,-0.015,0.125,0.491,0.0249,-0.171,0.322,0.197,0.151
ATACCAAGGTAATCGTGAGGTCGTTGATACTAAC,0.339,0.661,0.385,0.929,0.827,2.55,1.36,2.06,-0.0819,1.07,1.44,1.55,0.586,0.482,1.2,3.27,2.64,3.08
TTCCCAAGGTGAAAGGTCGTTGATGCACGCCTTG,1.67,4.56,0.3,-0.0355,1.79,4.12,0.342,5.56,-0.11,3.13,3.14,4.25,2.13,0.532,5.91,3.6,1.4,1.52
CGTCCAAGGTCAGAGATGTCAGTGAATGCCGAGT,2.09,2.19,-0.242,-0.744,0.984,2.43,1,2.65,0.429,4.54,3.66,4.35,5.29,2.72,3.3,3.29,1.9,1.82
TCGAGTAGGTTAGAGGCATTCAGAATGGCGTCGA,1.65,0.965,-0.829,-0.771,0.087,-0.51,-0.852,-0.767,-0.955,0.0217,-0.851,-0.25,-0.164,-0.37,0.0736,-1.08,-1.15,-0.449
GATACAGGGTCGAGGCCAGAGTACGCGTATTGAT,-0.175,0.711,-0.769,-0.92,0.109,0.68,-0.735,1.37,-0.498,1.91,1.31,1.98,1.9,0.497,2.13,1.67,0.075,0.897
GTAACGAGGGCAAAGTTGATAGCATCTGTCGACG,4.16,4.69,0.947,0.296,0.574,1.36,0.402,1.77,0.268,2.36,1.38,1.97,1.78,2.73,2.08,1.41,-0.0253,1.7
AATTCAGGGTCATCGTAGGCCAGAGTACGCACAG,3.42,4.57,2.45,3.09,2.85,5.49,1.43,5.54,1.45,4.45,3.87,6.21,5.46,3.82,7.13,4.78,2.24,4.01
AAAATGAGGTTATACGTAGATCAGGGAAGAAAGT,4.62,3.11,2.19,1.29,0.818,1.37,0.994,1.99,0.921,1.56,0.619,1.88,1.14,1.93,2.37,2.24,0.727,1.13
AGAATGAGGTTACCAAAGATCAGGGAGACGCTTG,3.87,3.22,1.19,0.476,0.567,1.53,0.0174,1.99,0.112,2.15,0.689,2.21,1.8,1.28,2.77,2.86,0.711,0.443
